Laboratory results taken from patent publication US20210230599, “STEM-LOOP COMPOSITIONS AND METHODS FOR INHIBITING INTERLEUKIN-8” (VITRISA THERAPEUTICS, INC., published 2021).

The sequences below were run against Interleukin-8 (IL8, CXCL8), C-terminal His-tagged (Homo sapiens, UniProt P10145 SEQ:1-72) (assay: competition; competition TR-FRET; L1 A to U, described as complete loss). Settings: tags: C-terminal 6xHis (Sino Biological); ssRNA; 2'-F G, 2'-OMe A/C/U, 5' C6NH2, 3' idT.
Experimental: To better understand the sequence requirements and to confirm the stem structures of members of the Aptamer 3 family as determined from sequence covariation analysis from both the primary and secondary (degenerate) selections, a series of variants which included mutations and deletions to the predicted stems were synthesized and screened (Table 24). Activity of each of these variants were tested using a time resolved competition TR-FRET assay in which the labeled parent Aptamer 3 was competed with increasing concentrations of unlabeled variants for binding to IL8 (FIG. 14). Briefly, 2-fold dilutions of thermally equilibrated aptamers were made in TR-FRET Buffer (50 mM MOPS, pH 7.4, 125 mM NaCl, 5 mM KCl, 50 μM CHAPS, 0.1 mg/mL BSA, 1 mM CaCl₂, and 1 mM MgCl₂). 5 μL of aptamer or control solution was added to 5 μl mix of 10 nM C-terminal His-tagged-IL8, 60 nM ALEXA FLUOR® 647-labeled Aptamer, and 5 nM anti-His-Eu (Perkin Elmer) in a black wall low volume 384 well plate (Greiner). […] The plate was read on a Biotek CYTATION™ 5 plate reader. […]
To confirm the importance of this residue, molecules were made and tested in which either loop L1 was deleted entirely (Aptamer 40) or was mutated to 5′-U-3′(Aptamer 41). In both cases, there was a complete loss of activity (>10-fold) as determined by competition TR-FRET assay (Table 25 and FIG. 15).

| Sequence | binding signal [fold worse than Aptamer 3] |
| --- | --- |
| GAUGUCGGUAGAUUACGGGUAGAGUGACCGCAUC | > 10 |
